Assay [1] relates to Plasmodium falciparum Sir2 (PF13_0152, Sir2A). Description: Plasmodium falciparum Sir2A binding compounds – biochemical, small-molecule microarray, 635 nm fluorescence, primary screen (AID 1098).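 Further: score merges spot fluorescence intensity with its signal-to-noise ratio.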 The conditions noted are these: fluorescence 635 nm, higher = more signal.
The nature of assay [2]: probe aDKK1 binding to arrayed compounds – biochemical, biotinylated probe, 635/667 nm fluorescence, primary screen (AID 1099).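 Further: score merges 667nm spot fluorescence with signal to noise across triplicate slides.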 The conditions noted are these: small-molecule microarray, higher = more signal.
Assay [3] in a line: probe aCHRDL2 binding to arrayed compounds – biochemical, biotinylated probe, 635/667 nm fluorescence, primary screen (AID 1100). Particulars: small-molecule microarray, higher = more signal.
Assay [4] is described as follows: change in splice reporter luminescence, either direction, cell-based, HEK293, spliceosome inhibition project, primary screen (AID 1101).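 Further: HEK293 cells carrying a splicing-competent luciferase reporter gene; test concentration not given here.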 The conditions noted are these: HEK293 splicing luciferase reporter, 24 h, higher = more signal, called active from +8 up or from −8 down. A general note: In a reporter assay the amount or activity of a reporter protein is the signal.

Assay [5] addresses Fibroblast growth factor 10 (Homo sapiens) (UniProt O15520). Description: compounds binding fibroblast growth factor 10 – biochemical, small-molecule microarray, 635 nm fluorescence, primary screen (AID 1102). Particulars: FGF10 binding, fluorescence 635 nm, higher = more signal.
Assay [6] relates to glycogen synthase kinase-3 (GSK3A per assay name; protocol says GSK3B). The assay is described as follows: compounds binding glycogen synthase kinase-3 – biochemical, small-molecule microarray, 635 nm fluorescence, GSK3A, primary screen (AID 1103). Further: the record names both GSK3A and GSK3B. Particulars: fluorescence 635 nm, higher = more signal.
The target in assay [7] is Epidermal growth factor receptor (Homo sapiens) (UniProt P00533). The assay is described as follows: compounds binding epidermal growth factor receptor – biochemical, small-molecule microarray, 635 nm fluorescence, primary screen (AID 1104).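 Further: score merges 667 nm emission intensity with spot signal to noise over triplicate slides.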 The conditions noted are these: EGFR binding, higher = more signal.
For assay [8], the target named is Follistatin-related protein 3 (Homo sapiens) (UniProt O95633). The assay is described as follows: compounds binding follistatin-related protein 3 – biochemical, small-molecule microarray, 635 nm fluorescence, primary screen (AID 1105).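 Further: score merges emission near 667 nm and signal to noise per printed spot across three slides.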 The conditions noted are these: FSTL3 binding, higher = more signal.
Assay [9] deals with Dickkopf-related protein 1 (Homo sapiens) (UniProt O94907). Description: small molecules binding DKK1 protein – biochemical, small-molecule microarray, 635 nm fluorescence scan, primary screen (AID 1106).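 Further: score merges emission near 667 nm with signal to noise over three replicate slides.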 Particulars: higher = more signal.
The test system of assay [10] is Inhibin beta A chain (activin A). The assay is described as follows: small molecules binding activin A – biochemical, small-molecule microarray, 635 nm fluorescence scan, primary screen (AID 1107).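 Further: mouse activin A protein probed at 4.33 µg/mL on printed slides; score merges bound-protein fluorescence near 667 nm with spot signal-to-noise.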 The conditions noted are these: INHBA, higher = more signal.
Assay [11] relates to Human papillomavirus type 1a protein E7 (residues 44-93). The assay is described as follows: small molecules binding HPV E7 44-93 – biochemical, small-molecule microarray, residues 44-93, 635 nm fluorescence, primary screen (AID 1108).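 Further: E7 fragment applied at 1 µg/mL in TBST for 1 h at 4 C; score combines spot fluorescence with its signal to noise ratio.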 Particulars: fluorescence 635 nm, higher = more signal.
Assay [12] in a line: hepatitis C replication reporter changes, two-sided – Huh7 cells, luciferase reporter, HCV replication inhibitor project, primary screen (AID 1109).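 Further: huh7 hepatoma cells harbouring a luciferase neomycin HCV replicon reporter; luciferase luminescence as measure of HCV replicon replication; test concentration not given here.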 The conditions noted are these: Huh7 HCV replicon luciferase reporter, 48 h; higher = more signal.
In assay [13] the target is Left-right determination factor 2 (Homo sapiens) (UniProt O00292). The assay is described as follows: small molecules binding LEFTY2 protein – biochemical, small-molecule microarray, 635 nm fluorescence scan, primary screen (AID 1110). Particulars: higher = more signal.
Assay [14] has as its target Calmodulin-1 (Homo sapiens) (UniProt P0DP23). The assay is described as follows: small molecules binding calmodulin-1 with EGTA – biochemical, small-molecule microarray, Cy5-labelled CALM1, profiling panel (AID 1111).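 Further: labelled calmodulin applied in Tris saline Tween buffer holding calcium plus EGTA and DTT.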 Particulars: Cy5-CALM1 binding fluorescence, higher = more signal.
Assay [15] has the same target. Description: small molecules binding Ca-loaded calmodulin-1 – biochemical, small-molecule microarray, Cy5-labelled CALM1, plus calcium, artefact control for SMM control-protein annotation, profiling panel (AID 1112).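 Further: score merges spot fluorescence with signal to noise from triplicate slides.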 Particulars: Cy5-CALM1 binding fluorescence, higher = more signal.
A short description of assay [16]: probe aWnt5a binding to arrayed compounds – biochemical, biotinylated probe, 635/667 nm fluorescence, primary screen (AID 1113).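 Further: score merges 667 nm fluorescence intensity with signal-to-noise per printed feature.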 The conditions noted are these: small-molecule microarray, higher = more signal.
A short description of assay [17]: probe aShh binding to arrayed compounds – biochemical, biotinylated probe, 635/667 nm fluorescence, primary screen (AID 1114).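 Further: probe is biotin-labelled aShh protein from a stem cell growth factor screen; measures binding of labelled protein to compounds printed on the slide; score merges feature fluorescence at 667 nm with signal-to-noise.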 Particulars: small-molecule microarray, higher = more signal.
The nature of assay [18]: probe aNog binding to arrayed compounds – biochemical, biotinylated probe, 635/667 nm fluorescence, primary screen (AID 1115).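 Further: probe is biotinylated aNog protein used at 0.15 µg/mL for 1 h at 4 C; z-score combines 667 nm fluorescence of each spot with its signal to noise.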 Particulars: small-molecule microarray, higher = more signal.
For assay [19], the target named is Torsin-1A-interacting protein 1 (Homo sapiens) (UniProt Q5JTV8). The assay is described as follows: compound microarray binding of lysate hLAP1 – cell lysate, small-molecule microarray, COS7 lysate, 635/667 nm fluorescence, primary screen (AID 1116). Particulars: 635 nm fluorescence, higher = more signal.
Assay [20] addresses Alpha-bungarotoxin (Bungarus multicinctus) (UniProt P60615). Description: compounds binding labelled alpha-BTX control protein – biochemical, small-molecule microarray, Alexa647 label, 635/667 nm fluorescence, artefact control for SMM control protein annotation, profiling panel (AID 1117). The conditions noted are these: alpha-BTX-A647 binding fluorescence, higher = more signal.

Activity calls are given as the source filed them.

Follistatin-related protein 3 (Homo sapiens), sequence (O95633 whole entry, looked up): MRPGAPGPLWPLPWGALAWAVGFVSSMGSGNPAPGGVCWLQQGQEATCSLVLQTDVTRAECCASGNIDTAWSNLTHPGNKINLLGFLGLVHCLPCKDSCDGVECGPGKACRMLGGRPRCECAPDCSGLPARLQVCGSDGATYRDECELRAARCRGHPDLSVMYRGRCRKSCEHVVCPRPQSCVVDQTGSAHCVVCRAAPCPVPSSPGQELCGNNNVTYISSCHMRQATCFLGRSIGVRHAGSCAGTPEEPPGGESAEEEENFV
Dickkopf-related protein 1 (Homo sapiens), sequence (O94907 whole entry, looked up): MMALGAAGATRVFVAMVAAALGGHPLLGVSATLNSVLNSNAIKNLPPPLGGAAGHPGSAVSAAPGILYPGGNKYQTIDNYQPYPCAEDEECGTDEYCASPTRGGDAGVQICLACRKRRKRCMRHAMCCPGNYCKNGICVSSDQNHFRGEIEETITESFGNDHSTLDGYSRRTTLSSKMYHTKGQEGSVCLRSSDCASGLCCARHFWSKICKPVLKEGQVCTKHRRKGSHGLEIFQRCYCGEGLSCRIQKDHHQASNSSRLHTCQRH
Fibroblast growth factor 10 (Homo sapiens), sequence (O15520 whole entry, looked up): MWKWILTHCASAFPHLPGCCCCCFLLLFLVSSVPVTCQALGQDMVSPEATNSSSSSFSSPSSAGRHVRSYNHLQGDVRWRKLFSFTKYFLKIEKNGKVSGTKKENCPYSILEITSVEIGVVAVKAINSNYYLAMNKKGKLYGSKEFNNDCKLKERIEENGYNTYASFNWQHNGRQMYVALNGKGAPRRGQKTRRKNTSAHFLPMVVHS
Torsin-1A-interacting protein 1 (Homo sapiens), sequence (Q5JTV8 whole entry, looked up): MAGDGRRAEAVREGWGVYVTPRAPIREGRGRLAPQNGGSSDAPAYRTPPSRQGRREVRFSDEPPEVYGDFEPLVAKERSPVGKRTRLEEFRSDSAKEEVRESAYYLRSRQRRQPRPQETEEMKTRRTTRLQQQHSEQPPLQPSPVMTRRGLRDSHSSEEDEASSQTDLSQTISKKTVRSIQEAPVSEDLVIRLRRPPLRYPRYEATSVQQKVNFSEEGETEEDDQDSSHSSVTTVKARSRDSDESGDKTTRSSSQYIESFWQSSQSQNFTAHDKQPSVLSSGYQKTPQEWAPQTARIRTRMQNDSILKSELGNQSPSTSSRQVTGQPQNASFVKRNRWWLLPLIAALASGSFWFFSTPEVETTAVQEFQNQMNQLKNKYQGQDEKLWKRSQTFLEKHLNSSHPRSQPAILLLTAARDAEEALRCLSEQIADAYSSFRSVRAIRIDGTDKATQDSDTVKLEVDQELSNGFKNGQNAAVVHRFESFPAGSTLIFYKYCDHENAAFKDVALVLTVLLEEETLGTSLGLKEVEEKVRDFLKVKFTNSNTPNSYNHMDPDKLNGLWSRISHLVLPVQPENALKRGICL
Epidermal growth factor receptor (Homo sapiens), sequence (P00533 whole entry, looked up): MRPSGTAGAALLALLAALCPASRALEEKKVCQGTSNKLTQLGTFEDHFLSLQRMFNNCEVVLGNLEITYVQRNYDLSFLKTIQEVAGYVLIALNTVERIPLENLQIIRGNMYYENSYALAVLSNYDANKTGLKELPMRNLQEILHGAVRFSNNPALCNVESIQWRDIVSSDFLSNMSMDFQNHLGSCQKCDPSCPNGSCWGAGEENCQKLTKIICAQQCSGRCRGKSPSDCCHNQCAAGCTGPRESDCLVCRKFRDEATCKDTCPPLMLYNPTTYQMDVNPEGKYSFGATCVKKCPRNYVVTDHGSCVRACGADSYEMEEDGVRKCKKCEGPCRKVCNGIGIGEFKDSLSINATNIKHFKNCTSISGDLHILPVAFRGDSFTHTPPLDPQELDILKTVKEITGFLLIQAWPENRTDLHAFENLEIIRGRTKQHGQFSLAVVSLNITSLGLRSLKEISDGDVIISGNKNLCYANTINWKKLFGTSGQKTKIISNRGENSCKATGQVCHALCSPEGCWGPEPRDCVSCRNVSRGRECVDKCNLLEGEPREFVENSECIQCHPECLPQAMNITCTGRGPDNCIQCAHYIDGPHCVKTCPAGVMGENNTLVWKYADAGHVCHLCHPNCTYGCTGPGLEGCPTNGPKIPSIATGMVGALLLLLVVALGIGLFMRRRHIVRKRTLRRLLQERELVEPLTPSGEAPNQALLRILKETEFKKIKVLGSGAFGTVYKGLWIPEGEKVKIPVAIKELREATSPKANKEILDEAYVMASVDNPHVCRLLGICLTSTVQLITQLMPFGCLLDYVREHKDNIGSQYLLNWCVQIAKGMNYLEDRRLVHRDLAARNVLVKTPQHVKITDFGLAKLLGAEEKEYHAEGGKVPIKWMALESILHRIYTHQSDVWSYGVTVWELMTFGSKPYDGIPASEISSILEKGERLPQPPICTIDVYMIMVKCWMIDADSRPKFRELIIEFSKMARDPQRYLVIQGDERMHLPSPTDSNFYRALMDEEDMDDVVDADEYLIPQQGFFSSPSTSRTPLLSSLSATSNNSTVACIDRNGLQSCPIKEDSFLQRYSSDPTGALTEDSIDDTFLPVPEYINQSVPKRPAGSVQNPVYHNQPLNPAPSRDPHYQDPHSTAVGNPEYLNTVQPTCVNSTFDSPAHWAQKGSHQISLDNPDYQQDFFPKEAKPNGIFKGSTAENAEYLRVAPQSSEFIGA
Left-right determination factor 2 (Homo sapiens), sequence (O00292 whole entry, looked up): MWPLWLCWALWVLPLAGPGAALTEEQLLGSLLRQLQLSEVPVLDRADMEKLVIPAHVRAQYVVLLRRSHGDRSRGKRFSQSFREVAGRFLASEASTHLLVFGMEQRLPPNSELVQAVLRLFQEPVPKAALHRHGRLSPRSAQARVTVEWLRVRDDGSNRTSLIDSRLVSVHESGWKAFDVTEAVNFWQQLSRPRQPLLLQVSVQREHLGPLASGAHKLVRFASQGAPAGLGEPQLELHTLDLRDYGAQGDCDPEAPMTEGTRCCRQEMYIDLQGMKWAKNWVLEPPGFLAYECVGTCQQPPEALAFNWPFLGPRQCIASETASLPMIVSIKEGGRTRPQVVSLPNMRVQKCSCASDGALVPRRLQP
Alpha-bungarotoxin (Bungarus multicinctus), sequence (P60615 whole entry, looked up): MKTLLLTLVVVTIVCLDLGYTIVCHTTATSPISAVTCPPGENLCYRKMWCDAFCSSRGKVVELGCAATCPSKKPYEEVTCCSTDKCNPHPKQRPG

On to `CCCN1C(=O)[C@]2(CCS(=O)(=O)c3ccccc3)N=C(c3ccc(OCCCO)cc3)O[C@@H]2c2ccccc21`, for which the composite z-score in assay [1] is 1.19; in [2], 0.0947; in assay [3], 0.766; in [5] it was 0.533; in assay [6], 1.32; in assay [7] it was 0.0338. Moreover, the composite z-score in [8] turned out to be 1.05; in assay [9] it was 0.125; in assay [10], 0.916; in assay [11] it was 1.42; in assay [13] it was 0.16; in [14], 3.15. In addition, the composite z-score was -0.0613 in assay [15]; -0.0643 in [16]; 0.0893 in [17]; -0.153 in assay [18]; 1.74 in assay [19]; 1.14 in assay [20]. The z-score is -0.707 (inactive) in assay [4] and -2.49 in assay [12].

Consider `C[C@]1(C(=O)NC2CC2)c2ccccc2C(=O)N(Cc2cc(C(F)(F)F)cc(C(F)(F)F)c2)[C@H]1c1ccc(CO)cc1`, for which the composite z-score turned out to be 1.56 in assay [1]; 0.757 in assay [2]; 0.298 in assay [3]; 0.711 in [5]; 0.948 in [6]; 0.279 in assay [7]. For the same compound, the composite z-score was found to be 0.865 in assay [8]; 0.585 in assay [9]; 0.592 in [10]; 1.29 in assay [11]; 0.122 in assay [13]; 0.224 in assay [14]. For the same compound, the composite z-score in assay [15] was 0.114; in assay [16] it was -0.0478; in [17], -0.276; in assay [18], 0.467; in [19], 0.207; in assay [20], 1.48. The z-score in [4] is -0.402 (inactive); in assay [12] it was -0.106.

With `COc1cc(OC)c(C(O)C2C=CC3C(=O)NC(=O)C3N2Nc2ccc(Cl)cc2Cl)cc1Br` (stereo not given), the composite z-score in [1] was 1.38; in assay [2], 2.08; in assay [3] it was 1.16; in assay [5] it was 0.0245; in assay [6] it was 0.0735; in [7] it was -0.142. Further, the composite z-score in [8] is 0.498; in assay [9] it was -0.985; in assay [10], 0.312; in assay [11] it was 1.09; in assay [13], -0.75; in [14] it was 2.09. Further, the composite z-score was 0.436 in [15]; -0.0685 in assay [16]; 0.0875 in [17]; 1.61 in assay [18]; 1.38 in [19]; 1.27 in assay [20]. Besides, the z-score in assay [4] is 2.41 (inactive); in assay [12], -1.66.

For the compound `[N-]=[N+]=Nc1ccccc1C[C@]1(C(=O)NCC(O)CO)N=C(c2ccc(OCCCO)cc2)O[C@H]1c1ccccc1N=[N+]=[N-]` (stereo not given in full), the composite z-score was 0.535 in [1]; 0.963 in assay [2]; 0.704 in assay [3]; -0.255 in assay [5]; -0.517 in [6]; -0.363 in assay [7]. The composite z-score in assay [8] is -0.736; in [9], -1.12; in assay [10] it was 1.01; in assay [11], 0.577; in assay [13], -0.588; in [14], 0.771. Besides, the composite z-score in assay [15] is 0.839; in [16], -0.0285; in [17], 0.232; in assay [18], -0.0592; in assay [19], 0.407; in [20] it was 0.15. Also, the z-score in assay [4] was -1.19 (inactive); in [12], -1.74.

Take `COCCOC(=O)N1C(=O)[C@@]2(c3cc(C#CC4=CCCCC4)ccc31)[C@H](C(N)=O)[C@H]1C(=O)O[C@H](c3ccccc3)[C@H](c3ccccc3)N1[C@@H]2c1ccc(OCCO)cc1`: the composite z-score is 0.497 in assay [1]; -0.504 in [2]; -0.091 in assay [3]; 1.31 in [5]; 1.1 in assay [6]; 0.0883 in assay [7]. In addition, the composite z-score is 1.22 in [8]; 0.553 in [9]; 0.052 in assay [10]; -0.71 in assay [11]; 0.331 in assay [13]; -0.822 in assay [14]. Moreover, the composite z-score is -0.919 in [15]; -0.124 in assay [16]; 0.049 in assay [17]; 0.299 in [18]; 0.855 in assay [19]; 1.56 in assay [20]. The z-score in assay [4] is 0.497 (inactive); in assay [12], -2.5.

For the compound `CC(C)[C@@H](CO)NC(=O)[C@H]1[C@@H](c2ccccc2)N(c2ccccc2)O[C@@H]1C`, the composite z-score in [1] is 0.008; in assay [2], -0.343; in assay [3], -0.343; in [5], -0.123; in [6], -0.418; in assay [7] it was -0.0881. Moreover, the composite z-score in [8] was -0.218; in [9] it was 0.227; in [10], 0.197; in assay [11] it was 0.0503; in [13], 0.28; in assay [14] it was -0.31. The composite z-score was -0.354 in assay [15]; -0.148 in [16]; -0.186 in assay [17]; -0.181 in assay [18]; 0.382 in [19]; 0.0366 in assay [20]. Further, the values for the z-score in assay [4] and in assay [12] were -0.18 (inactive) and 0.0505, respectively.

Take `CN1C(=O)C2C=CC(C(O)c3ccccc3)N(Nc3ccccc3)C2C1=O` (stereo not given): the composite z-score is 1.54 in [1]; 0.754 in [2]; 1.13 in assay [3]; -0.678 in assay [5]; -0.415 in assay [6]; -1.32 in [7]. Besides, the composite z-score in assay [8] is -0.674; in [9] it was -1.22; in assay [10], 0.918; in assay [11], -0.265; in [13], -1.52; in assay [14] it was 0.253. Besides, the composite z-score was -0.143 in [15]; -0.0758 in assay [16]; -0.0813 in [17]; -0.448 in [18]; -0.454 in [19]; 0.201 in [20]. Further, the z-score in [4] is 1.03 (inactive); in [12] it was 0.773.

As to `CC(C)C[C@H]1NC(=O)[C@@]23C(=O)N[C@@H](Cc4ccccc4)C2[C@H](C)[C@@]2(C)O[C@H]2C3/C=C/C/C=C\CNC(=O)[C@H](Cc2ccccc2)NC1=O` (stereo not given in full), the composite z-score in assay [1] is 0.777; in assay [2], -0.283; in assay [3], -0.471; in [5], 0.903; in [6] it was 0.47; in [7], 0.447. Also, the composite z-score is 0.816 in assay [8]; 0.599 in assay [9]; 0.867 in assay [10]; 1.06 in assay [11]; 0.452 in assay [13]; -0.434 in assay [14]. Besides, the composite z-score in assay [15] is -0.578; in assay [16], -0.0735; in [17] it was -0.0553; in assay [18], -0.194; in [19], -0.225; in assay [20] it was -0.0973. The z-score is 0.000958 (inactive) in assay [4] and -1.32 in assay [12].

The values above are taken from PubChem BioAssay.
